Assay results: PubChem BioAssay

Experiments:
[1] = test system: Botulinum neurotoxin type F light chain protease (Clostridium botulinum); experiment: Botulinum neurotoxin type F light chain protease inhibition, multiplex microsphere flow cytometry, validation set (AID 588459); conditions: multiplex microsphere protease substrate cleavage assay, at 10 µM, stronger effect = higher value
[2] = target: Botulinum neurotoxin type A (Clostridium botulinum) (UniProt P0DPI0); experiment: BoNT/A light chain protease inhibitors, biochemical, multiplex microsphere flow cytometry, validation set (AID 588460); conditions: at 10 µM, stronger effect = higher value
[3] = target: Lethal factor (Bacillus anthracis) (UniProt P15917); experiment: Lethal factor protease inhibitors, Bacillus anthracis, multiplex microsphere cleavage assay, validation set (AID 588461); conditions: flow cytometry, at 10 µM, stronger effect = higher value

Measured: inhibition

Cc1c(OC(=O)CNC(=O)OC(C)(C)C)ccc2c3c(c(=O)oc12)CCC3
inactive: [1] -2.7% | [2] -0.5% | [3] -2.2%

Cc1ncoc1C(=O)N1CCCC(C(=O)c2ccc(-c3ccccc3)c(F)c2)C1 (centres undefined)
inactive: [1] -2.3% | [2] -0.1% | [3] -5.3%

COc1ccc(CN2CCC(=O)NC2=O)cc1
inactive: [1] -2.3% | [2] -0.1% | [3] -3.5%

Cc1ccc(C)c(OCCCC(C)(C)C(=O)O)c1
inactive: [1] 1.7% | [2] -0.3% | [3] 1.8%

CC(C)=CCC(C)(C)/C=N/NC(N)=O
inactive: [1] 1.8% | [2] 0.6% | [3] 10.3%

Cc1[nH]nc(-c2ccc(O)cc2O)c1Oc1ccccc1
inactive: [1] 0.6% | [2] -0.4% | [3] -5.3%

O=C(NCCO)c1ccc2[nH]c3ccccc3c2c1
inactive: [1] 0.6% | [2] 0.1% | [3] 5.3%

C[C@]12CC[C@H]3[C@@H](CCC4=CC(=O)CC[C@@]43C)[C@@H]1CC[C@@H]2C(=O)CO
inactive: [1] 3.9% | [2] -2.4% | [3] -10%

O=C(CCCCCCCC(=O)c1ccccc1)c1ccccc1
inactive: [1] -2% | [2] -2.3% | [3] -9.8%

Cc1cc(O)c(C(C)C)cc1C1(c2cc(C(C)C)c(O)cc2C)OC(=O)c2ccccc21
inactive: [1] -0.9% | [2] -0.3% | [3] -8.1%

COc1ccc(CNC(=O)C2CCCN2C)cc1OC (centres undefined)
inactive: [1] 0.4% | [2] -2.5% | [3] 6.2%

COC(=O)CCC(=O)CN
inactive: [1] 0.5% | [2] 0.6% | [3] 0.6%

O=C(Nc1cccc(Cl)c1)N1CCN2C(=O)c3ccccc3C12c1ccccc1 (centres undefined)
inactive: [1] -3.9% | [2] -0.1% | [3] -4.4%

CCOc1cccc(N2C(=O)CC(N(CCc3ccc(OC)c(OC)c3)C(=O)CC)C2=O)c1 (centres undefined)
inactive: [1] 4.3% | [2] 0.7% | [3] 0.4%

CC(C)(C)NCC(O)COc1cccc2c1C[C@H](O)[C@H](O)C2 (some centres undefined)
inactive: [1] -2.3% | [2] 0.4% | [3] 1.6%

CCOc1ccc(CC2c3cc(OCC)c(OCC)cc3CCN2C(=O)CN2CCN(C)CC2)cc1OCC (centres undefined)
inactive: [1] -5.9% | [2] -1.4% | [3] 7.9%

COc1cc2oc(-c3ccc(O)cc3)cc(=O)c2c(OC)c1O
inactive: [1] -1.9% | [2] -0.3% | [3] -2.3%

CCC(=O)Oc1ccc(C(=O)Nc2ccc([N+](=O)[O-])cc2)cc1
inactive: [1] 2.3% | [2] -0.2% | [3] -3.6%

CC(=O)O[C@H]1C(=O)[C@@]2(C)[C@H]([C@H](OC(=O)c3ccccc3)[C@]3(O)C[C@H](OC(=O)[C@H](O)C(NC(=O)c4ccccc4)c4ccccc4)C(C)=C1C3(C)C)[C@]1(OC(C)=O)CO[C@@H]1C[C@@H]2O (some centres undefined)
inactive: [1] 1.1% | [2] -0.8% | [3] 4.6%

CCOC(=O)c1oc2cc(OCC(N)=O)ccc2c(=O)c1-c1ccc(OC)c(OC)c1
inactive: [1] -3.1% | [2] 1.1% | [3] 1.9%

COc1ccc(C2c3c(n[nH]c3C)CC(C)(O)C2C(C)=O)cc1OC (centres undefined)
inactive: [1] 4% | [2] 0.1% | [3] -2.7%

COc1cc2c(cc1O)CCN(C(=O)c1ccco1)C2C (centres undefined)
inactive: [1] 4.3% | [2] 1% | [3] 2.3%

COc1ccc(O)c(C2=Nc3ccccc3N=C(c3ccccc3)C2)c1
inactive: [1] 0.8% | [2] 0.8% | [3] 4.2%

CC(C)CCc1noc(CN2CCC(CCN3CCCC3=O)CC2)n1
inactive: [1] 1% | [2] 0.2% | [3] 3.1%

CCc1nc2ccccc2n1Cc1ccc(OC)c(OC)c1
inactive: [1] -1.2% | [2] 0.6% | [3] 0.6%

O=c1[nH]c(=O)n([C@H]2C[C@H](O)[C@@H](CO)O2)cc1C(F)(F)F
inactive: [1] -1% | [2] 0% | [3] 3.3%

CC1CCCC(C)N1NC(=O)c1ccc(Cl)c(S(N)(=O)=O)c1 (centres undefined)
inactive: [1] -0.2% | [2] 0.8% | [3] 5.8%

O=[N+]([O-])c1cccc2cn[nH]c12
inactive: [1] 6.9% | [2] 3% | [3] 6.3%

CCOc1ccc(C(NC(C)=O)c2ccc(OC)c(OC)c2)cc1 (centres undefined)
inactive: [1] -2.9% | [2] -0.9% | [3] 5.8%

O=C(CN1C(=O)C2CCc3[nH]c4ccccc4c3C2C1=O)N1CCCC1 (centres undefined)
inactive: [1] 0.5% | [2] 1.1% | [3] 4.3%

CCOc1cc2c3c(c1)C(C)=CC(C)(C)N3C(=O)C2=O
inactive: [1] 1.1% | [2] -2.5% | [3] -4%

Cc1cc(=O)oc2c(CN(C)Cc3ccccc3)c(O)ccc12
inactive: [1] -0.2% | [2] -0.7% | [3] -3.4%

Fc1ccccc1CNCCC(Cc1ccccc1)c1ccc2c(c1)OCO2 (centres undefined)
inactive: [1] -8.9% | [2] -0.6% | [3] 1.9%

CCn1cc(CN2N=C(C)CC2c2ccccc2)c(C)n1 (centres undefined)
inactive: [1] -0.5% | [2] 0% | [3] -2.2%

Nc1nc2c(nc(SCc3ccccc3Br)n2C2OC(CO)C(O)C2O)c(=O)[nH]1 (centres undefined)
inactive: [1] -2.6% | [2] -1.9% | [3] -1.1%

CC1(C)S[C@@H]2[C@H](NC(=O)C(C(=O)O)c3ccccc3)C(=O)N2[C@H]1C(=O)O (some centres undefined)
inactive: [1] 3.8% | [2] 1.2% | [3] -6.1%

O=C(c1ccc([N+](=O)[O-])cc1)N1CCSC1c1ccccc1Cl (centres undefined)
inactive: [1] -3.8% | [2] -0.1% | [3] -1.3%

c1ccc(CC2=NCCN2)cc1
inactive: [1] 1.9% | [2] -1.4% | [3] -4.7%

O=[N+]([O-])c1cc(/C=N/n2cnnc2)ccc1N1CCCC1
inactive: [1] -0.9% | [2] -0.6% | [3] -3.3%

COCCc1ccc(OCC(O)CNC(C)C)cc1 (centres undefined)
inactive: [1] -1.4% | [2] -1.4% | [3] -2.9%

CC(=O)OC[C@H]1O[C@@H](Sc2cccc3cccnc23)[C@H](OC(C)=O)[C@@H](OC(C)=O)[C@H]1OC(C)=O
inactive: [1] -3.9% | [2] -0.4% | [3] 0.7%

COC(=O)c1ccc(=O)n(Cc2ccco2)c1
inactive: [1] 3.3% | [2] -0.2% | [3] 3.8%

OC(CCN1CCCC1)(c1ccccc1)C1CCCCC1 (centres undefined)
inactive: [1] -0.8% | [2] -0.7% | [3] -2.2%

CCOc1ccc(OCCSc2nc3ccccc3[nH]2)cc1
inactive: [1] -6.7% | [2] -1.3% | [3] -1.8%

CC(=O)N1CCn2c3c(c4cc(C)ccc42)CCCC31 (centres undefined)
inactive: [1] 3.1% | [2] -0.3% | [3] -2.3%

CC[N+](C)(CC)CCOC(=O)C(O)(c1ccccc1)C1CCCCC1 (centres undefined)
inactive: [1] 4.8% | [2] 1.4% | [3] -1.1%

COc1c2ccoc2nc2c(OC)cccc12
inactive: [1] -3.7% | [2] 0.1% | [3] 3%

COc1cc2c(cc1NCc1ccc3c(c1)OCO3)oc1ccccc12
inactive: [1] -2.5% | [2] -0.9% | [3] -15.7%

Cc1ccc(OCCSc2ncccn2)c(C)c1
inactive: [1] 3.4% | [2] 0.6% | [3] 1.7%

COc1ccc(CN(CCC(c2ccc(F)cc2)C2CCOC(C)(C)C2)C(=O)c2ccco2)cc1 (centres undefined)
inactive: [1] -2.6% | [2] -0.3% | [3] 1.6%

CCNC(=O)c1sc2cc(C)ccc2c1Cl
inactive: [1] 2.4% | [2] -1.2% | [3] -1.4%

C[C@]12CC[C@@H]3c4ccc(O)cc4CC[C@H]3[C@@H]1CCC2=O
inactive: [1] 1.3% | [2] -2.2% | [3] -3.8%

CS(=O)(=O)Nc1cccc(C(=O)CC2(O)C(=O)Nc3ccc(Br)cc32)c1 (centres undefined)
inactive: [1] 3.1% | [2] 1.3% | [3] 6.6%

C/C(=N\NC(=O)c1ccccc1[N+](=O)[O-])c1ccc(Br)s1
inactive: [1] 1.5% | [2] 1.6% | [3] 5.5%

Cc1cccc(N2CCN(C(=S)c3ccccc3)CC2)c1
inactive: [1] 3.3% | [2] -1.9% | [3] -2.9%

Cc1ccsc1/C=C/C1=NCCCN1C
inactive: [1] -0.9% | [2] 1.6% | [3] -3.7%

O=C(O)C1CCN(C(=O)COc2ccc3c4c(c(=O)oc3c2)CCC4)CC1
inactive: [1] 3% | [2] -1.1% | [3] 2.5%

NCCOc1ccccc1OCCN
inactive: [1] 1.6% | [2] -0.4% | [3] -4.4%

Cc1oncc1C(=O)Nc1ccc(C(F)(F)F)cc1
inactive: [1] 0.9% | [2] 0.7% | [3] 2.2%

O=C1N=c2ccccc2=C1c1[nH]c(=S)[nH]c1O
inactive: [1] 3.3% | [2] -0.7% | [3] 7%

Cc1c2c(nc3c(C)cccc13)OC(C)C2 (centres undefined)
inactive: [1] 2.9% | [2] -2.4% | [3] -4.3%

Fc1ccc(-n2cc(CNCCc3ccccn3)c(-c3ccccc3Cl)n2)cc1
inactive: [1] -1.9% | [2] 1.1% | [3] 6.5%

CN(C)C(=O)C(CCN1CCC(O)(c2ccc(Cl)cc2)CC1)(c1ccccc1)c1ccccc1
inactive: [1] -1.4% | [2] -1.4% | [3] 7.3%
